According to PubChem BioAssay AID540350 (National Center for Advancing Translational Sciences (NCATS), 2011):
The list shows a part of the results. Records with an inconclusive call do not appear. Calls of active or inactive are those of the source. Calls follow the shape of the dose curve; as a rule, active = well fitted inhibition curve with a large enough effect; inconclusive = small, poorly fitted or top-dose-only effect; inactive = no such curve, though single readings can be large or run the other way.

biological target: 4'-phosphopantetheinyl transferase Sfp (Bacillus subtilis (strain 168)) (UniProt P39135); assay: qHTS Assay for Inhibitos of Bacillus subtilis Sfp phosphopantetheinyl transferase (PPTase): Chemistry Optimization Followup; settings: purified Sfp PPTase enzyme activity
Excerpt: The covalent attachment of a phosphopantetheinyl (4'-PP) arm to a variety of synthases and other proteins is a key posttranslational protein modification. The 4'-PP is installed on the proteins post-translationally from coenzyme A (CoA) on a conserved serine residue by action of phosphopantetheinyl transferase (PPTase) enzymes. Phosphopantetheinylation is essential for synthase activity, and removal of the PPTase gene precludes natural product synthesis in microorganisms, or in the case of fatty acid biosynthesis, renders the organism unviable. PPTase enzymes belong to a distinct structural superfamily. Within bacteria, these enzymes are grouped into two classes based upon primary structure, the AcpS-Type and Sfp-Type PPTases.
Sfp-type PPTases, corresponding to an activator of surfactin production in Bacillus subtilis, are responsible for modifying type I polyketide and nonribosomal peptide synthases of prokaryotes. Sfp-type PPTases are responsible for the activation of a variety of pathogen-associated virulence factors. Among these compounds are toxins such as mycolactone from Mycobacterium ulcerans, siderophores such as vibriobactin from Vibrio cholerae or mycobactin from Mycobacterium tuberculosis, as well as the mycolic acids which form the waxy cell wall of Mycobacteria. The biosyntheses of these natural products are considered attractive targets for drug design.
In search of small molecule Sfp-PPTase inhibitors, a fluorescence quenching assay was developed for detection of Bacillus subtilis Sfp-PPTase enzymatic activity in a miniaturized high-throughput format. The consensus ybbr acceptor peptide […] was N-terminally labeled with Black Hole Quencher-2 (BHQ-2) and used in combination with rhodamine-labeled coenzyme A as a co-substrate.
Inhibition of Sfp-PPTase was detected by recording the fluorescence intensity change over a 30-minute reaction period at a 525 nm excitation and 598 nm emission. Reagents were supplied by Michael Burkart and Timothy Foley, University of California at San Diego.
NIH Chemical Genomics Center [NCGC]
NIH Molecular Libraries Probe Centers Network [MLPCN]
Assay Submitter (PI): Michael Burkart, University of California, San Diego
3 uL of Sfp-PPTase enzyme (final concentration 15 nM) and 1 uL of substrate mixture (final concentration for rhodamine-CoA and BHQ-2-YbbR 5 uM and 12.5 uM, respectively) dispensed in columns 1, 2, 5 - 48. Columns 1 and 2 used to generate neutral control (uninhibited reaction)
Three uL of reagents, consisting of buffer (in columns 3 and 4 as negative control) and Sfp-PPTase (in columns 1, 2, 5 - 48) were dispensed into 1,536-well Greiner black solid bottom plate. Compounds (23 nL) were transferred via Kalypsys pintool equipped with 1,536-pin array. The plate was incubated for 15 min at room temperature, followed by the addition of 1 uL substrate to start the reaction. The plate was then centrifuged at 1000 rpm for 15 seconds, and the fluorescence intensity recorded on a ViewLux High-throughput CCD imager (Perkin-Elmer) using standard BODIPY optics (525 nm excitation and 598 nm emission). The plate was then incubated for 30 minutes, and a second read on the ViewLux was performed. The fluorescence intensity difference over the 30-minute period was used to calculate the respective reaction rate for each well.

Potency, active:
Cc1cc(C)nc(NC(=S)N2CCN(c3cccc(C#N)c3)CC2)c1 5910 nM, Cc1cc(C)nc(NC(=S)N2CCN(c3ccc(Cl)cc3C(F)(F)F)CC2)c1 2960 nM, COc1ccnc(NC(=S)N2CCN(c3ncc(C(F)(F)F)cc3Cl)CC2)c1 2640 nM, Cc1cc(C)nc(NC(=S)N2CCN(c3ccc(Cl)cc3F)CC2)c1 1870 nM, Cc1ccc(N2CCN(C(=S)Nc3cc(C)ccn3)CC2)cc1 6630 nM, Cc1cc(C)nc(NC(=S)N2CCN(c3cccc(C(F)(F)F)c3)CC2)c1 1670 nM, Cc1cc(C)nc(NC(=S)N2CCN(c3ccc4nonc4c3)CC2)c1 7440 nM
